From PubChem BioAssay (EPA / NIEHS) come the findings set out here.

“And” between values parts separate entries of the source, which are not always exact repeats. Equal values may be shown once. Records with an inconclusive call do not appear. Where a structure was tested more than once in an assay, its records may differ in their call. The source made the active and inactive calls. The calls were made as follows, unless noted: active = hit-call score of the fitted dose curve at least 0.9, where 1 is the maximum; inactive = score below 0.9.

The target of assay [1] is Estrogen receptor (Homo sapiens) (UniProt P03372). In words: OT_ERa_GFPERaERE_0480: Odyssey Thera (OT) 8-hour HeLa Transcription Induction Assay for Estrogen Receptor (AID 2283381). In a few lines: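 GFP-ERE reporter, HeLa, 8 h exposure. Readout: fluorescence microscopy, high-content image analysis. Fit direction positive vs DMSO negative control.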
For assay [2] the target is unchanged. In words: OT_ERa_GFPERaERE_0120: Odyssey Thera (OT) 2-hour HeLa Transcription Induction Assay for Estrogen Receptor (AID 2283382; active = hit-call score of the fitted dose curve at least 0.9, where 1 is the maximum). In a few lines:
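Fluorescence microscopy read-out: inducible fluorescent protein reporter in HeLa cells, imaged 2 h post-dose. Signal increase over DMSO negative control fitted as single primary endpoint via high content image analysis.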

The target in assay [3] is Bile acid receptor (Homo sapiens) (UniProt Q96RI1). The experiment in a line: OT_FXR_FXRSRC1_1440: Odyssey Thera (OT) 24-hour HEK293T Protein-Complementation Assay for Farnesoid X receptor/SRC-1 Co-activator (AID 2283384; active = hit-call score of the fitted dose curve at least 0.9, where 1 is the maximum). In a few lines: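 Fluorescence readout, 24 h post-dose, HEK293T; FXR and SRC-1 fused to complementary reporter fragments, association reconstitutes signal. Positive-direction fit vs DMSO baseline.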

For assay [4], the target named is Retinoic acid receptor RXR-alpha (Homo sapiens) (UniProt P19793). In words: OT_NURR1_NURR1RXRa_0480: Odyssey Thera (OT) 8-hour HEK293T Protein Complementation Assay for Nurr1/retinoid X receptor (RXR) (AID 2283385; active = hit-call score of the fitted dose curve at least 0.9, where 1 is the maximum). In a few lines:
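Read-out: fluorescence from protein-fragment complementation between Nurr1 and RXRα in human HEK293T cells, 8 h after dosing. DMSO served as negative control; increased signal counted as activity.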

The target is the same in assay [5]. The experiment in a line: OT_NURR1_NURR1RXRa_1440: Odyssey Thera (OT) 24-hour HEK293T Protein Complementation Assay for Nurr1/retinoid X receptor (RXR) (AID 2283386; active = hit-call score of the fitted dose curve at least 0.9, where 1 is the maximum). In a few lines: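 Fluorescence PCA read-out; HEK293T; 24 h post-dose; bait/prey fused to reporter fragments; gain-of-signal fit vs DMSO negative control.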
Assay [6] addresses Peroxisome proliferator-activated receptor gamma (Homo sapiens) (UniProt P37231). The experiment in a line: OT_PPARg_PPARgSRC1_0480: Odyssey Thera (OT) 8-hour Protein-Complementation Assay for Peroxisome Proliferator-activated Receptor Gamma / SRC-1 Co-activator (AID 2283387; active = hit-call score of the fitted dose curve at least 0.9, where 1 is the maximum). In a few lines:
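HEK293T transiently transfected with PPARg and SRC-1 fused to Venus YFP fragments, compounds 8 h at 37C. Fixed, Draq5-stained cells imaged; nuclear/cytoplasmic 488 nm fluorescence ratio over at least 350 cells per image; gain fitted versus DMSO.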

Assay [7] has the same target. In words: OT_PPARg_PPARgSRC1_1440: Odyssey Thera (OT) 24-hour Protein-Complementation Assay for Peroxisome Proliferator-activated Receptor Gamma/ SRC-1 Co-activator (AID 2283388; active = hit-call score of the fitted dose curve at least 0.9, where 1 is the maximum). In a few lines:
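HEK293T transiently transfected with PPARg/SRC-1 split-Venus YFP fusions 48 h before dosing, then treated 24 h at 37C. Fixed cells imaged; nuclear/cytoplasmic 488 nm fluorescence ratio, gain of signal versus DMSO.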

The nature of assay [8]: CEETOX_H295R_11DCORT: CeeTox H295R High-throughput Steroidogenesis Assay for 11-Deoxycortisol (11DCORT) (AID 2283432).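 As to AC50: 11-deoxycortisol secreted into the medium measured by LC-MS/MS.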 Particulars: actives raise or lower the signal. In a few lines:
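H295R cells prestimulated 48 h with 10 uM forskolin, then exposed 48 h to chemical in 0.1% DMSO. 11-Deoxycortisol in medium quantified by HPLC-MS/MS after MTBE extraction; bidirectional fit versus DMSO. MTT viability read in same wells.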

Assay [9] is described as follows: CEETOX_H295R_OHPREG: CeeTox H295R High-throughput Steroidogenesis Assay for OH-Pregnenolone (OHPREG) (AID 2283434). The following applies: actives raise or lower the signal. In a few lines: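 Readout: HPLC-MS/MS of 17alpha-hydroxypregnenolone in medium after 48 h chemical exposure of H295R cells pretreated with forskolin. Values fitted bidirectionally relative to DMSO; chemicals reducing viability to 20–70% were retested after 10-fold dilution.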

The nature of assay [10]: CEETOX_H295R_OHPROG: CeeTox H295R High-throughput Steroidogenesis Assay for OH-Progesterone (OHPROG) (AID 2283435).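 As to AC50: 17alpha-hydroxyprogesterone secreted into medium measured by HPLC-MS/MS.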 Particulars: actives raise or lower the signal. In a few lines: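 HPLC-MS/MS quantification of 17alpha-hydroxyprogesterone secreted by H295R cells after 48 h chemical exposure, following 48 h 10 uM forskolin prestimulation. Gain or loss of signal fitted relative to DMSO. Viability checked by MTT in the same wells.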

Assay [11] is described as follows: CEETOX_H295R_CORTISOL: CeeTox H295R High-throughput Steroidogenesis Assay for Cortisol (AID 2283438).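 Also: cortisol secreted into medium quantified by LC-MS/MS.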 The following applies: actives raise or lower the signal. In a few lines:
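Read-out: cortisol in culture medium by reverse-phase C18 HPLC with ESI-positive tandem MS, after MTBE liquid-liquid extraction. Cells: human adrenal H295R, forskolin-primed (10 uM, 48 h) before 48 h chemical exposure in 0.1% DMSO.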

A short description of assay [12]: CEETOX_H295R_DOC: CeeTox H295R High-throughput Steroidogenesis Assay for DOC (AID 2283439). The following applies: actives raise or lower the signal. In a few lines:
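Human adrenocortical H295R cells, passages up to 10, received 10 uM forskolin for 48 h before chemical addition. After another 48 h exposure in 0.1% DMSO, secreted DOC was measured by LC-MS/MS, with gain or loss fitted against DMSO controls.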

The nature of assay [13]: CEETOX_H295R_ESTRADIOL: CeeTox H295R High-throughput Steroidogenesis Assay for Estradiol (AID 2283440).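 Also: estradiol secreted into medium quantified by LC-MS/MS after dansyl derivatisation.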 Particulars: actives raise or lower the signal. In a few lines: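 H295R cells pre-stimulated 48 h with 10 uM forskolin, then exposed 48 h to chemical in 0.1% DMSO. Medium estradiol quantified by MTBE extraction, dansyl derivatisation and HPLC-MS/MS; bidirectional fit versus DMSO; MTT viability required >/=70%.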

A short description of assay [14]: CEETOX_H295R_ESTRONE: CeeTox H295R High-throughput Steroidogenesis Assay for Estrone (AID 2283441).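 Also: estrone secreted into medium measured by LC-MS/MS after dansyl derivatization.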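 As to AC50: human adrenal H295R cells prestimulated with forskolin for two days.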 The following applies: actives raise or lower the signal. In a few lines:
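Forskolin-stimulated H295R cells are treated 48 h with chemical, and estrone in the medium is measured by LC-MS/MS. Activity is fitted in both directions relative to DMSO controls, with chemicals diluted until MTT viability reaches at least 70%.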

The nature of assay [15]: CEETOX_H295R_PROG: CeeTox H295R High-throughput Steroidogenesis Assay for Progesterone (PROG) (AID 2283442). Particulars: actives raise or lower the signal. In a few lines: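 H295R adrenal cells prestimulated 48 h with 10 uM forskolin, then exposed 48 h to test chemical in 0.1% DMSO. Progesterone in medium quantified by HPLC-MS/MS after MTBE extraction; viability checked by MTT in same wells.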

Read-out in assay [16]: Tumor necrosis factor receptor superfamily member 6 (Homo sapiens) (UniProt P25445)
The experiment in a line: LTEA_HepaRG_FAS: Life Technologies and Expression Analysis (LTEA) Assay for Fas cell surface death receptor (FAS) using HepaRG (AID 2283447). Particulars: mRNA level, 48 h; actives raise or lower the signal. In a few lines:
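Differentiated human HepaRG cells, pre-cultured 48 h, were exposed in duplicate for 48 h to 8-point half-log concentrations (top 100 uM, 0.5% DMSO) in serum-free induction medium; FAS mRNA measured by qRT-PCR, normalized to ACTB/GAPDH/POLR2A, bidirectional fit versus DMSO.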

Read-out in assay [17]: Fatty acid synthase (Homo sapiens) (UniProt P49327)
In words: LTEA_HepaRG_FASN: Life Technologies and Expression Analysis (LTEA) Assay for Fatty Acid Synthase (FASN) using HepaRG (AID 2283448). Particulars: mRNA level, 48 h; actives raise or lower the signal. In a few lines:
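HepaRG, 48 h exposure, 8-pt half-log series top 100 uM, 0.5% DMSO vehicle, duplicates. Readout: FASN transcript by Fluidigm qRT-PCR; housekeeping-normalized; bidirectional curve fit vs DMSO baseline.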

Read-out in assay [18]: Cyclin D2 (CCND2), CCND2 (gene 894)
In words: LTEA_HepaRG_CCND2: Life Technologies and Expression Analysis (LTEA) Assay for Cyclin D2 (CCND2) using HepaRG (AID 2283449).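 Also: CCND2 transcript measured by TaqMan qRT-PCR and normalised to three housekeeping genes.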 The following applies: mRNA level, 48 h; actives raise or lower the signal. In a few lines:
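In this HepaRG study, an eight-point concentration series (max 100 uM, 0.5% DMSO) is applied for 48 h. CCND2 mRNA change is derived by qRT-PCR normalised to ACTB, GAPDH and POLR2A.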

Assay [19] addresses Bile acid receptor (Homo sapiens) (UniProt Q96RI1). In words: OT_FXR_FXRSRC1_0480: Odyssey Thera (OT) 8-hour HEK293T Protein-Complementation Assay for Farnesoid X receptor/SRC-1 Co-activator (AID 2283383; active = hit-call score of the fitted dose curve at least 0.9, where 1 is the maximum). In a few lines:
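Fluorescence intensity read-out, 8 h post-dose, HEK293T protein-fragment complementation; FXR bait and SRC-1 prey each linked to reporter fragments. Activity scored as signal increase over DMSO negative control.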

Sequence of Bile acid receptor (Homo sapiens) (Q96RI1 whole entry, looked up, the tested form may be a part): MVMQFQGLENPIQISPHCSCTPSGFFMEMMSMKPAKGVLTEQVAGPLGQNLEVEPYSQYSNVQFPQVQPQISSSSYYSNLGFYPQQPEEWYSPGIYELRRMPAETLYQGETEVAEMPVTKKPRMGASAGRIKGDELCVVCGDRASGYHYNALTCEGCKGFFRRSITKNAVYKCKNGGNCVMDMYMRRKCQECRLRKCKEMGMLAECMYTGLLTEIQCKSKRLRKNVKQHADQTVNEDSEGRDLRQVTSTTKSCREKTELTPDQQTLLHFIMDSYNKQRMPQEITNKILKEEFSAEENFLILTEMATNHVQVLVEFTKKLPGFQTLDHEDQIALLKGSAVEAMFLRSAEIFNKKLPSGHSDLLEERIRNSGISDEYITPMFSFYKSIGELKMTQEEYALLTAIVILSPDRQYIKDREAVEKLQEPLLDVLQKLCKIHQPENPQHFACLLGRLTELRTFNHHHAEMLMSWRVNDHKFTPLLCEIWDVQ
Sequence of Retinoic acid receptor RXR-alpha (Homo sapiens) (P19793 whole entry, looked up, the tested form may be a part): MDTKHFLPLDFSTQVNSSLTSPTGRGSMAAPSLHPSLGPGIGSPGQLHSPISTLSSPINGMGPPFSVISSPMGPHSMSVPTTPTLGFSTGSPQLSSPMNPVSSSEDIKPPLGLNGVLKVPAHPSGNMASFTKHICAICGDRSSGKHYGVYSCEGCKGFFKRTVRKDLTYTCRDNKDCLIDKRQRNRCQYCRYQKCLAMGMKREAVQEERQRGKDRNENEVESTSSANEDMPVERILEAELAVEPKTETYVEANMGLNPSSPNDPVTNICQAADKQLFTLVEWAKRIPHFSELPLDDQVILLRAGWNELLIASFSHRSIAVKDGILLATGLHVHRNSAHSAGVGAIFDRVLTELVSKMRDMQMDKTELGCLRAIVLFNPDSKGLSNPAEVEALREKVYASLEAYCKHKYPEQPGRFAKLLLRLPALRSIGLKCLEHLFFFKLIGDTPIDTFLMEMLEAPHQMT
Sequence of Peroxisome proliferator-activated receptor gamma (Homo sapiens) (P37231 whole entry, looked up, the tested form may be a part): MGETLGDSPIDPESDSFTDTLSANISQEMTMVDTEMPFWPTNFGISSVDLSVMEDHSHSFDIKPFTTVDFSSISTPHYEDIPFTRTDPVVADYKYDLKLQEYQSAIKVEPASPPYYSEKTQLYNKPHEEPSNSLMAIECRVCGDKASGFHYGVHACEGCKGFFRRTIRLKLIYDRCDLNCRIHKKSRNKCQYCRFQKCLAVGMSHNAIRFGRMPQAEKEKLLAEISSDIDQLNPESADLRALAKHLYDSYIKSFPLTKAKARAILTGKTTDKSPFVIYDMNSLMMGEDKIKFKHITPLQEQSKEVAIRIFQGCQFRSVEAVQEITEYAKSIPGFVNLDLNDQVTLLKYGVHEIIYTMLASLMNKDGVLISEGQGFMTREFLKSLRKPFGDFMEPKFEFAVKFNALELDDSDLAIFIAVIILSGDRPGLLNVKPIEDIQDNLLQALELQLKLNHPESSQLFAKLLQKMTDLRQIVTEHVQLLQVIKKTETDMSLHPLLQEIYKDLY
Sequence of Estrogen receptor (Homo sapiens) (P03372 whole entry, looked up): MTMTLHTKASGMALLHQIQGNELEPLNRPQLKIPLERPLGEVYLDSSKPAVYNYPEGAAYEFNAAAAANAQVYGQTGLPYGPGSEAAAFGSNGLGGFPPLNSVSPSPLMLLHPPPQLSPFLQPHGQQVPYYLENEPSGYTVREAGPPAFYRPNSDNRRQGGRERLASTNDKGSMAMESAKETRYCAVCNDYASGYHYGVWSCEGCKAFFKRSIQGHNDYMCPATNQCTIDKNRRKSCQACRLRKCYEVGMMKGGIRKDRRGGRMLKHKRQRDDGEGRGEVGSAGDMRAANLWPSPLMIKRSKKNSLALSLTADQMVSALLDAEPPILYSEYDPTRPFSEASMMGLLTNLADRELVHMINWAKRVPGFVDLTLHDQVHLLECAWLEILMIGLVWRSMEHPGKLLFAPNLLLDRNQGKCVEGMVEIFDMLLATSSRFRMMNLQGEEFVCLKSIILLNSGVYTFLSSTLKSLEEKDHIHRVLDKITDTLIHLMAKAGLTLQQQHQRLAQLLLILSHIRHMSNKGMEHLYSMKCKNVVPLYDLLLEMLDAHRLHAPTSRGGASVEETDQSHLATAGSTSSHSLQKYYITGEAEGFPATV
Sequence of Fatty acid synthase (Homo sapiens) (P49327 whole entry, looked up): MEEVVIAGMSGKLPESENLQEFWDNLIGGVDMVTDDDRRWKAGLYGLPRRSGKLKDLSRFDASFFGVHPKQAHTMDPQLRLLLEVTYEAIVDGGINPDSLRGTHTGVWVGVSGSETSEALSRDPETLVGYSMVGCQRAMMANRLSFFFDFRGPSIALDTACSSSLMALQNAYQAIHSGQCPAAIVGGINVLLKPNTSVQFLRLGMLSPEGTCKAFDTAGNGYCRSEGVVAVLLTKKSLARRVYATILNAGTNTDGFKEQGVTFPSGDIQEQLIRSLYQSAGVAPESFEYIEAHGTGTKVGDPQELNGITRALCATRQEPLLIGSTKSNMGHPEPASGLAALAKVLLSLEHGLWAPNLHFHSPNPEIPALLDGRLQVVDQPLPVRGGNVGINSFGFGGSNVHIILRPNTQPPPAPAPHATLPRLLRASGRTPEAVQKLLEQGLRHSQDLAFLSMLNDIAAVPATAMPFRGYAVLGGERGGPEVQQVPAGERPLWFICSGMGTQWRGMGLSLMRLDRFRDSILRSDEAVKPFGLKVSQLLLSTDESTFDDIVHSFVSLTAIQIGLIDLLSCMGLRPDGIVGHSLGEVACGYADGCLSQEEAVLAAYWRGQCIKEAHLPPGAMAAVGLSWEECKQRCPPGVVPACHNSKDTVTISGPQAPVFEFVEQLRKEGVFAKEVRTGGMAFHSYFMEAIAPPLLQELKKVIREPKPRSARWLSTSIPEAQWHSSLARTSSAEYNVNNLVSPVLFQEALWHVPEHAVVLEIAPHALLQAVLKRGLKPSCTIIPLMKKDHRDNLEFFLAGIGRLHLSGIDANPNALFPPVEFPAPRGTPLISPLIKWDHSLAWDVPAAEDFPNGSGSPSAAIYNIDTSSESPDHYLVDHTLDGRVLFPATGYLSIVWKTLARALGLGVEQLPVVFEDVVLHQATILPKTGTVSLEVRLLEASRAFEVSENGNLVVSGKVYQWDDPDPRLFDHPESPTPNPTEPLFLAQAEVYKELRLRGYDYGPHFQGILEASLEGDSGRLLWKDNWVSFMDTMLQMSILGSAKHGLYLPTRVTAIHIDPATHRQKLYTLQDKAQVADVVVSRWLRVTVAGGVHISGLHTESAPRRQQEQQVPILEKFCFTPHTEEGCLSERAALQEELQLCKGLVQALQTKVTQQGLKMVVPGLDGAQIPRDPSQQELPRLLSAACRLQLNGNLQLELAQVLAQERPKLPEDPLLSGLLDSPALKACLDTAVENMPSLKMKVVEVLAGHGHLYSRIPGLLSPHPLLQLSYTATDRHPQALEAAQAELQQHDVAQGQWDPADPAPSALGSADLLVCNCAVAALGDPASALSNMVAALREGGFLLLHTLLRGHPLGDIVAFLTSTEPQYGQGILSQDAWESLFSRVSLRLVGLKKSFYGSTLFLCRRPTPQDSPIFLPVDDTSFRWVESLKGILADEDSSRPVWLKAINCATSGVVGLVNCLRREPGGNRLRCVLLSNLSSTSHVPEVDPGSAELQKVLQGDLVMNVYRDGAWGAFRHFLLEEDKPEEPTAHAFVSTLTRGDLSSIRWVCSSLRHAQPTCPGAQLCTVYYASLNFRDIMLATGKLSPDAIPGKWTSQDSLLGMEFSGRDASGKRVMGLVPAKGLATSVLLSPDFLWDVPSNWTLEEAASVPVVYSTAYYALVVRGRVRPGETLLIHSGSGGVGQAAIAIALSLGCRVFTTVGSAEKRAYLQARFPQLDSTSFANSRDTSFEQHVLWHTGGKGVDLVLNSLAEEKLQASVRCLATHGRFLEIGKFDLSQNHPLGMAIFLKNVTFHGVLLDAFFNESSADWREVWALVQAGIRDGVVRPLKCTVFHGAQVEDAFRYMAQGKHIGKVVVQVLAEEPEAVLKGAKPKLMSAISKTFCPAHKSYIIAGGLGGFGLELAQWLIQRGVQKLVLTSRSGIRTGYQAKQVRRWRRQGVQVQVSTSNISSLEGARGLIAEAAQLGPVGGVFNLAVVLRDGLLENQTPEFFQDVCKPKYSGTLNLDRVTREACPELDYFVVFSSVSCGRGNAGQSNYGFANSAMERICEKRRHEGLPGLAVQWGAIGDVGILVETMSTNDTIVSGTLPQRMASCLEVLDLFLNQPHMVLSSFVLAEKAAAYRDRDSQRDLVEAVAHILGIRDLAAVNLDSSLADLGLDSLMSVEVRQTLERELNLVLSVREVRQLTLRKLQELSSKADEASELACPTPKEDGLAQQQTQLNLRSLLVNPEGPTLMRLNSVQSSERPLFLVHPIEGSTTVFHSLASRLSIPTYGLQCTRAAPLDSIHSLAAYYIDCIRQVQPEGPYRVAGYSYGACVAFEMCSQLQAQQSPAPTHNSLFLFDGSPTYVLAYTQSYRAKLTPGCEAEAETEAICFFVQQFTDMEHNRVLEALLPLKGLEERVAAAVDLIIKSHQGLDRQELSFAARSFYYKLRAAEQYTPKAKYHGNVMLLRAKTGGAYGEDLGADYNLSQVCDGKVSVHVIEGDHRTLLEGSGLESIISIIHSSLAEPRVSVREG

On to `CNC(=O)/C=C(\C)OP(=O)(OC)OC`, for which the compound was classed as inactive in assay [1], in assay [2], in [3], in assay [4], in assay [5] and in assay [6]. Besides, the result in assay [7], in assay [8], in assay [9], in [10], in assay [11] and in assay [12] was inactive. For the same compound, the call in assay [13], in assay [14], in assay [15], in assay [16], in assay [17] and in [18] was inactive.

In the case of `O=C1c2ccccc2C(=O)N1SC(Cl)(Cl)Cl`, the outcome in assay [1], in assay [2], in [3], in assay [6], in [7] and in assay [9] was inactive. In addition, the compound was called inactive in assay [10], in assay [13], in assay [14], in assay [15], in [16] and in [17]. For the same compound, the outcome in [18] was inactive.

The AC50 is the concentration giving half of the maximal activity seen. With `COc1nn(CSP(=S)(OC)OC)c(=O)s1`, the outcome in [1], in [2], in assay [19], in assay [3], in assay [5] and in assay [6] was inactive. In addition, the result in assay [7], in [8], in assay [9], in assay [11], in assay [16] and in [17] was inactive. Also, in assay [18], the call was inactive. The AC50 in assay [10] is 13.6 µM (active); in [12] it was 40.2 µM (active); in assay [13] it was 11.5 µM (active); in assay [14] it was 21.4 µM (active); in [15], 38.2 µM (active).

Take `CCOCN(C(=O)CCl)c1c(C)cccc1CC`: the compound was classed as inactive in [1], in [2], in assay [4], in assay [5], in assay [6] and in [7]. Besides, the result in [16] and in assay [18] was inactive. In addition, the AC50 was 654 nM (active) in [4] and 90.8 µM (active) in [17].

As to `O=C(Nc1ccccc1)Nc1cnns1`, the call in assay [1], in assay [2], in [3], in [6], in assay [7] and in assay [16] was inactive. In addition, the AC50 in [17] was 72.7 µM (active).

In the case of `CCC(C)Nc1c([N+](=O)[O-])cc(C(C)(C)C)cc1[N+](=O)[O-]` (centres undefined), the outcome in [1], in assay [5], in assay [6], in assay [7], in assay [13] and in assay [14] was inactive. For the same compound, the outcome in assay [16], in assay [17] and in assay [18] was inactive. The AC50 in [2] is 12.2 µM (active); in assay [4] it was 84.6 µM (active) and 73.7 µM (active); in assay [5], 83.6 µM (active); in assay [8], 74.6 µM (active); in assay [9], 74.5 µM (active); in [10], 71.7 µM (active). Further, the AC50 is 78.1 µM (active) in assay [11], 87.1 µM (active) in assay [12] and 88.3 µM (active) in [15].
